Shown is part of a subset that was picked to be rich in hits.
Dicer inh – inhibitors of Dicer pre-microRNA processing, primary screen, biochemical, cat-ELCCA, chemiluminescence; Endoribonuclease Dicer (Homo sapiens), Q9UPY3; cat-ELCCA pre-miR-21 Dicer processing; active compounds read high; z-score at 25 µM; hit rate 6% among 47,000; in the data active = z-score above about 3, passing the limit was not always enough;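 also: higher signal means more uncleaved substrate so more Dicer inhibition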
Target sequence (Q9UPY3 whole entry, looked up): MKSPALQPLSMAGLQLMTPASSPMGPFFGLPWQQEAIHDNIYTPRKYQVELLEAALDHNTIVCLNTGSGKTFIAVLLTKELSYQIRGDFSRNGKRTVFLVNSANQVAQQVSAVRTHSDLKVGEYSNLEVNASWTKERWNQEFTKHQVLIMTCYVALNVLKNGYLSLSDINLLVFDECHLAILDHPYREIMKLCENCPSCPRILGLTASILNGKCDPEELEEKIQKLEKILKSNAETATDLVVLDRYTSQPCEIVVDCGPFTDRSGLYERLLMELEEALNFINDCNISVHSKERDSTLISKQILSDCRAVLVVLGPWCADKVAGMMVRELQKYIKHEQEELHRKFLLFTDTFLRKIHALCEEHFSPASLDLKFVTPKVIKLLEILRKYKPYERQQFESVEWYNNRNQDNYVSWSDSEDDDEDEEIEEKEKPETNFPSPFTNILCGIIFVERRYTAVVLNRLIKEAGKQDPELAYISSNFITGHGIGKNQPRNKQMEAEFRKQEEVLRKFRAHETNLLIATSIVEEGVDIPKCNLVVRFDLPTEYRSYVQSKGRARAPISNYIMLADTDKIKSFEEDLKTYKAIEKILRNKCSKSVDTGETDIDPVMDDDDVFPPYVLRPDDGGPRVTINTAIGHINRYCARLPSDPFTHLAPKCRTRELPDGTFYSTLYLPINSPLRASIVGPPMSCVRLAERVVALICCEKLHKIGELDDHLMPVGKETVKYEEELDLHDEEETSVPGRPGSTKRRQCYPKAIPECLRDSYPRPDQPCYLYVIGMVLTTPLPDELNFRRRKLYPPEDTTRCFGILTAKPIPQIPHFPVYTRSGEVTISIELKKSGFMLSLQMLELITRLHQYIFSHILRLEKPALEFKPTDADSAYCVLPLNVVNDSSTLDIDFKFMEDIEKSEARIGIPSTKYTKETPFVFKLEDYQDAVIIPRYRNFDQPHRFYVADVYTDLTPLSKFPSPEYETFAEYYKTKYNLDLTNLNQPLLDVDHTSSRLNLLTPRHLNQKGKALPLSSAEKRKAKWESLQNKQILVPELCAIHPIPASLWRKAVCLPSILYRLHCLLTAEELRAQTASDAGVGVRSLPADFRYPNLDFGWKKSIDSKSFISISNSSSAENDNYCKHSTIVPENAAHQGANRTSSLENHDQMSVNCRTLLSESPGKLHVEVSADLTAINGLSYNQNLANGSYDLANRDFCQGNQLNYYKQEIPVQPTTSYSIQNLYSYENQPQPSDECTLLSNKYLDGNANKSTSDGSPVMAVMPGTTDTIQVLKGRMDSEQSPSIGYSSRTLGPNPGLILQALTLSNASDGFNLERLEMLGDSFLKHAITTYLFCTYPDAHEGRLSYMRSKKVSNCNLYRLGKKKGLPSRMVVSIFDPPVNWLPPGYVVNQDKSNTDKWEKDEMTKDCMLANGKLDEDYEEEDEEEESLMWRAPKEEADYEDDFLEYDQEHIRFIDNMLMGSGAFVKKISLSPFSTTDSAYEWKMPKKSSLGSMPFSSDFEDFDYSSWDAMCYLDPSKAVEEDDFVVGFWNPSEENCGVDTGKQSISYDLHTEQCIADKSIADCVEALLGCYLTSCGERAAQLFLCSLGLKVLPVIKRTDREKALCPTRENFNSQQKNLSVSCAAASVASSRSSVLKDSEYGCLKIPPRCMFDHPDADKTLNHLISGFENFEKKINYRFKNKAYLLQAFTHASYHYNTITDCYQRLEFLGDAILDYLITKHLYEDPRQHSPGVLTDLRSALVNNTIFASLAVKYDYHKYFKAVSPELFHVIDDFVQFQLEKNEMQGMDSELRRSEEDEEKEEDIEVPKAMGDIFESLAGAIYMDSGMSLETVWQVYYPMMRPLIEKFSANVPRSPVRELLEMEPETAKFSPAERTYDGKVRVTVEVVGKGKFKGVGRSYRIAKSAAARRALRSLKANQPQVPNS
Each line names hits and unclear results; the compound was inactive in the other large screens.

Cc1ccccc1NC(=O)N(Cc1cccs1)C(=O)CC#N	Dicer inh 3.7
FC(F)(F)c1cc(Oc2ccccc2)ncc1-c1ncc(-c2ccc(Cl)cc2)o1	none
CCCCOC(=O)C1=C(C)NC2=C(C(=O)CC(C)(C)C2)C1c1cc(Br)c(O)c(OC)c1 (stereo not given)	none
CCOC(=O)c1cnc2n(c1=O)CCS2	Dicer inh 3.2
Cc1ccc(Cn2nnc(-c3cc(Cl)cc(Cl)c3)n2)cc1	none
Cc1cc(S(=O)(=O)Nc2cccnc2)c(C)cc1Cl	none
CCNCC(=O)Nc1c(C)cccc1C	none
CCOC(=O)c1nnn2c1nc(N/N=C/c1ccc(Cl)cc1)c1ccccc12	none
c1ccc(-c2c(-c3ccccc3)n(Cc3ccco3)c3ncnc(NCc4ccco4)c23)cc1	none
CCOC(=O)c1c(C)nn(-c2ccc(NS(=O)(=O)c3c(C)noc3C)cc2)c1C	none
CCCCc1c(C)nc(C2CC2)[nH]c1=O	none
Cc1oc2c(F)c(F)c(F)c(F)c2c1C(=O)ONC(N)c1ccc(OS(=O)(=O)N(C)C)cc1 (stereo not given)	none
CCOC(=O)CN1C(=O)C(O)(CC(=O)c2cccc(Br)c2)c2ccccc21 (stereo not given)	none
CCC(C)[C@H](N)c1nnc(SCc2ccc(C)cc2)o1 (stereo not given in full)	none
Cc1ccc(O)c(C2=Nc3ccccc3N=C(c3ccco3)C2)c1	Dicer inh 4
CCOc1ccc2nc(SCc3ccc(C)cc3)[nH]c2c1	none
CN(C)/C=C/C(=O)c1ccc(Br)s1	none
CCOC(=O)c1c(C)n(C)c2cc(-c3ccc(Cl)cc3)c(O)cc12	none
C=CCn1c2ccc(Br)cc2c2cc(Br)ccc21	none
CCOC(=O)C1=C(C)NC2=C(C(=O)c3ccccc32)C1c1ccccc1 (stereo not given)	none
O=C(Cn1c(=O)oc2ccccc21)Nc1nnc(SCC(=O)N2CCOCC2)s1	Dicer inh 3.2
O=C1CCc2cc(C3=CSC4=NCCCN34)ccc2N1	none
O=C1/C(=C/c2ccc(Cl)cc2)N=C(c2ccccc2)N1CCc1ccc(Cl)cc1	Dicer inh 4.2
Cc1ccc2nc(C)cc(NCCO)c2c1	none
Cc1ccccc1NS(=O)(=O)c1cccc2c(N(C)C)cccc12	none
Cc1c(Sc2ccc(Cl)cc2)cnn1C(=O)c1ccc(Cl)cc1	none
CC1(C)CC(=O)C2=C(C1)Nc1[nH]c(=O)[nH]c(=O)c1C2c1cccnc1 (stereo not given)	none
O=C(Nc1nc2ccccc2c(=O)s1)c1ccccc1	none
O=S(=O)(NC1CCN(Cc2ccccc2)CC1)c1cccs1	none
O=C1CSC(=O)N1c1ccc(C(F)(F)F)cc1	Dicer inh 3.9
O=C1CC(c2ccccc2)CC2=C1C(c1cccnc1)Nc1ccccc1N2 (stereo not given)	none
CC(=O)Oc1ccc(N2C(=O)c3cccnc3C2=O)cc1	Dicer inh 3.1
O=C(O)C1C2C=CC(O2)C1C(=O)Nc1ccc([N+](=O)[O-])cc1 (stereo not given)	none
O=C(O)c1ccccc1CS(=O)c1ccccc1 (stereo not given)	none
COc1ccc(C2CC(=O)c3cnn(-c4nc(C)cc(C)n4)c3C2)cc1OC (stereo not given)	none
Cn1c2c(c(=O)[nH]c1=O)C(c1ccc(F)cc1)C1=C(N2)c2ccccc2C1=O (stereo not given)	none
CCOC(=O)c1c(N)sc(C)c1C	none
O=c1oc2cc(S(=O)(=O)N3CCCC3)ccc2c2ccc(S(=O)(=O)N3CCCC3)cc12	Dicer inh 3.5
N#Cc1c(C(F)(F)F)cc(-c2cccs2)nc1SCc1csc(-c2cccs2)n1	none
Nc1cc(=O)[nH]n1C1CCN(c2ccccc2)CC1	Dicer inh 3.2
CC1(C)CC(NCC(=O)N2c3ccccc3Sc3ccc(Cl)cc32)CC(C)(C)N1	Dicer inh 3.28
COc1ccc(-c2cc3nccc(-c4cc(Cl)ccc4O)n3n2)cc1	none
CC(C)(C)S(=O)(=O)Cc1noc(-c2ccc(F)cc2Cl)n1	none
O=C(CCCSc1nc(-c2ccco2)cc(C(F)(F)F)n1)NCc1cccnc1	none
COc1cc(C)nc(N(C#N)C(C)C)n1	none
N/C(=N\S(=O)(=O)c1cc(C(F)(F)F)cc(C(F)(F)F)c1)N1CCSCC1	Dicer inh 5.54
CCCN(C(=O)CC#N)C(=O)Nc1ccccc1C	none
COc1ccccc1-c1nn(-c2cc(C(F)(F)F)ccn2)c(=O)o1	none
CC(=O)Nc1cc(-c2ccc([N+](=O)[O-])cc2)[nH]n1	none
Cc1ccc(C(=O)/C=C/Nc2ccc(Cl)cc2)cc1	none
O=C(O)c1cccc2cccc(Sc3cccc4ccccc34)c12	none
CC1(C)CC(=O)C2=C(C1)Nc1ccc3ccccc3c1C2c1ccccc1 (stereo not given)	none
COc1ccc(NC(=O)C2=Cc3cccc(OC)c3OC2)cc1	Dicer inh 3.8
CCOC(=O)COc1cc2c(C(=O)OC(C)C)c(C)oc2cc1Br	none
COc1ccc2c(c1)CCc1sc(NC(C)=O)nc1-2	Dicer inh 3.5
Nc1ccc2nc(/C=C/c3ccccc3)[nH]c2c1	Dicer inh 3.2
NC(=O)C1CCN(c2cc(C(F)(F)F)ccn2)CC1	none
CC1(C)CC(=O)C2=C(C1)Nc1ccccc1NC2c1ccccc1F (stereo not given)	none
Cc1ccc(CSc2nnc(-c3cc(C)n(-c4ccc([N+](=O)[O-])cc4)n3)n2C)cc1	none
N#C/C(=C\c1ccc(-c2cc(C(F)(F)F)cc(C(F)(F)F)c2)o1)C(=O)NCCc1c[nH]c2ccccc12	none
Cc1sc(-c2ccc(-c3csnn3)cc2)nc1-c1ccccc1	none
CCOC(=O)c1sc(/S(C)=N/S(=O)(=O)c2ccccc2Cl)c2c1CCC=C2 (stereo not given)	none
Cn1c(-c2ccc(F)cc2)cnc1NCc1ccccc1Cl	none
O=C(CN1C(=O)c2cccc3cccc1c23)N1CCN(c2ccc(F)cc2)CC1	none
O=C(Cn1nc2sc3ccccc3n2c(=O)c1=O)NC(=O)Nc1ccccc1	none
Clc1ccc(Sc2c(-c3ccccc3)nc3sccn23)cc1	none
N#Cc1c(SCC(=O)c2ccccc2)nsc1SCC(=O)c1ccccc1	none
Cn1cc(Br)c(-c2cccc(NS(=O)(=O)c3ccc(Cl)cc3)c2)n1	none
O=C(Oc1cccc2cccnc12)c1ccco1	none
CCCCCCSc1nnc2c(n1)OC(C)Nc1ccccc1-2 (stereo not given)	none
COC(=O)c1sccc1Oc1ccc(C(F)(F)F)cc1N	none
O=C(CC1(O)C(=O)Nc2ccccc21)c1ccc(Br)cc1 (stereo not given)	none
Fc1ccc(CN2C3=NCCN3c3ccccc32)cc1	Dicer inh 7.4
Cc1ccc2[nH]c(=O)c(-c3noc(-c4ccccc4)n3)cc2c1	none
O=C(Nc1cccnc1)c1cc2n(n1)C(C(F)(F)F)CC(c1ccco1)N2 (stereo not given)	none
CCCCOc1ccc2c(=O)c(Oc3ccc(OC)cc3)coc2c1	none
COc1ccc(C2Oc3ccccc3C3CC(c4ccccc4O)=NN32)cc1OC (stereo not given)	Dicer inh 4.75
CC(C)(C)C(=O)OCC(=O)c1ccc(C(F)(F)F)cc1	none
Cc1ccc(C(C)C)c(OCCSc2ncnc3nc[nH]c23)c1	none
